From PubChem BioAssay come the findings set out here.

Potency and affinity values are given separately. The source made the active and inactive calls.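 How the source made its calls: active means primary screen inhibitor hit that blocks the TRPC4 channel at some tested dose, yielding a dose curve; inactive means the rest.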

Chain of Short transient receptor potential channel 4 (Mus musculus) (Q9QUQ5 whole entry, looked up): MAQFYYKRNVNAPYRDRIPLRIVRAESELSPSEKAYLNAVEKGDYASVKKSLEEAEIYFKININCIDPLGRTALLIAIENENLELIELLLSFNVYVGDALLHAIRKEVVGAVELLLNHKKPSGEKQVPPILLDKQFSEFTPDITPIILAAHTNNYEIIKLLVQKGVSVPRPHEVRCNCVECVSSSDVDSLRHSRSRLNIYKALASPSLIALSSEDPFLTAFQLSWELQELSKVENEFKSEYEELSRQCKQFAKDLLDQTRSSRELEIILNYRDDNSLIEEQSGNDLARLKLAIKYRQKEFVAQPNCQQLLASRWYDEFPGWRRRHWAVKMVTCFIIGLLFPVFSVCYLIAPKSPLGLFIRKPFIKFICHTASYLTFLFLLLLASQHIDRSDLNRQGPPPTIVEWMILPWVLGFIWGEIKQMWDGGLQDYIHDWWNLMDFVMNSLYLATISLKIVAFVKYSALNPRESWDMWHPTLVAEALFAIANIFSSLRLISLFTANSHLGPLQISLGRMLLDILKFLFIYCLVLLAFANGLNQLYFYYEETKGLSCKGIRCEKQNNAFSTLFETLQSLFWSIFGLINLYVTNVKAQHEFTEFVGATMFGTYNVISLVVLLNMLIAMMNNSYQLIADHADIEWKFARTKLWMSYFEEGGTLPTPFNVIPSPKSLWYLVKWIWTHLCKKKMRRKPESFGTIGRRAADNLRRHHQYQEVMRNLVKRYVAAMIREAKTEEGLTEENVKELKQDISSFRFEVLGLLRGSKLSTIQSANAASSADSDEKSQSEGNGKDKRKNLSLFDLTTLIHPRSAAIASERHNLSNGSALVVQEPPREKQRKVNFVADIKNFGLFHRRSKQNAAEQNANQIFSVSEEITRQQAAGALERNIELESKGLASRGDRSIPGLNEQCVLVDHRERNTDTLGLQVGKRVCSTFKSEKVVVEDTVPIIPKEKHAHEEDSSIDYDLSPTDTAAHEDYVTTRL

This test concerns the target Short transient receptor potential channel 4 (Mus musculus) (UniProt Q9QUQ5). Kind of test: mouse TRPC4 channel inhibitors, dose response, cell-based, HEK293 TRPC4/mu-opioid, Fluo-4 calcium (AID 434942). The note with it: HEK293 TRPC4/mu-opioid cells, DAMGO-evoked Fluo-4 calcium ratio; series mostly up to 20 µM.
As for `Clc1ccc(OCC#CCN2CCCC2)cc1`, the outcome was inactive. Turning to `CN(CCOc1ccc(C=C2C(=O)NC(=O)NC2=O)cc1)c1ccccn1`, the result was inactive. On to `CCN1CC2C3CCC(C)(O3)C2C1` (centres undefined), for which the result was inactive.

For the molecule `CC(C)CNc1c2c(nc3ccccc13)CCC2`, the result was inactive. On to `COC(=O)C1=C(c2cc3ccccc3s2)C[C@@H]2CC[C@H]1N2C(=O)NCCO`, for which the result was inactive.

Take `Cc1ccc(-c2cc(-c3ccccc3)cc(-c3ccccc3)[n+]2-c2ccccc2)cc1`: the outcome was inactive. Then `Nc1ccccc1-[n+]1c(-c2ccccc2)cc(-c2ccccc2)cc1-c1ccccc1`, with “inactive”.

Consider `Clc1ccc2c(c1)C(c1ccccc1Cl)=NCc1nnc(N3CCN(CCOc4ccccc4)CC3)n1-2`, for which the outcome was inactive. With `Cc1ccccc1CN1CCNCC1`, the result was inactive. `CN1CCN(Cc2cc(=O)n3ccsc3n2)CC1`: the result was inactive.

Regarding `CCC1=Nc2cc(C(=O)N3CCC4(CC3)OCCO4)ccc2Sc2ccc(Br)cc21`, the result was inactive. Next, `CCCCN1C(=O)NC(=O)C2(Cc3c(nc4c(C)cccn4c3=O)N3CCc4ccccc4C32)C1=O` (centres undefined): “inactive”; `C=CCOC(=O)C1=C(C)OC(N)=C(C#N)[C@@]12C(=O)N(CC(N)=O)c1ccccc12`: “inactive”; `FC(F)(F)c1ccc(CN2CCNCC2)cc1`: “inactive”. For `Clc1ccc(N2CCNCC2)nn1`, the result was inactive. With `O=[N+]([O-])c1ccc(N2CCNCC2)cc1N1CCCCCC1`, the outcome was inactive.

Take `C#CCN1C(=O)C2(C(C#N)=C(N)OC(C)=C2C(=O)OCc2ccccc2)c2ccccc21` (centres undefined): the result was inactive. Then `Cc1ccc(-c2nc(N(C)C3CCN(C)CC3)c3ccccc3n2)cc1`, with “inactive”; and `c1ccc2nc(OCCN3CC3)ccc2c1`, with “inactive”.
